Compounds without any hit were thinned out: in the full panel of roughly 79,000, 15% have a hit. Activity calls are given as the source filed them. Rule as the data show it: active = growth inhibition above about 70%; inactive = the rest.
Legend:
[1] = NCI Yeast Anticancer Drug Screen. Data for the rad50 strain (AID 155);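 also: 0% = growth of vehicle-only cultures of the same strain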; conditions: S. cerevisiae rad50 strain growth inhibition, stronger effect = higher value
Method in brief: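 DNA repair mutant yeast, compound exposure, growth read-out; inhibition is taken relative to vehicle.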

[2] = NCI Yeast Anticancer Drug Screen. Data for the mec2-1 strain (AID 157); conditions: S. cerevisiae mec2-1 strain, stronger effect = higher value
Method in brief: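 Yeast mec2-1 mutant treated with compound. Readout: growth inhibition vs vehicle controls.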

[3] = NCI Yeast Anticancer Drug Screen. Data for the sgs1 mgt1 strain (AID 161);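 also: 0% = growth of cultures given vehicle only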; conditions: S. cerevisiae sgs1 mgt1 strain, stronger effect = higher value
Method in brief: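 Test agents were incubated with a DNA-repair-mutant yeast strain. Growth was then read and compared against vehicle-treated controls.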

[4] = NCI Yeast Anticancer Drug Screen. Data for the cln2 rad14 strain (AID 165);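 also: 0% = growth equal to vehicle treated cultures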; conditions: S. cerevisiae cln2 rad14 strain, stronger effect = higher value
Method in brief: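 cln2 rad14 yeast strain; compound exposure; growth inhibition read vs vehicle controls.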

[5] = NCI Yeast Anticancer Drug Screen. Data for the bub3 strain (AID 167); conditions: S. cerevisiae bub3 mutant strain, stronger effect = higher value
Method in brief: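 In this screen, a yeast mutant lacking normal mitotic checkpoint function is challenged with compound. Relative growth versus vehicle gives the inhibition value.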

[6] = NCI Yeast Anticancer Drug Screen. Data for the mlh1 rad18 strain (AID 175); conditions: S. cerevisiae mlh1 rad18 strain growth inhibition, stronger effect = higher value
Method in brief: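 Yeast w/ defined DNA-repair lesions; compound exposure; growth vs vehicle controls → % inhibition.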

[7] = at 5.0 µM (retest, dose inferred, filed as 0.5)
[8] = at 50.0 µM (retest, dose inferred, filed as 5.0)

Measured: growth inhibition

O=[N+]([O-])c1cccc([N+](=O)[O-])c1Cl
inactive: [1]; [7] 58% | [2]; [7] 22% | [3]; [7] 13% | [4]; [7] 8% | [4]; [8] 12% | [5]; [7] -12% | [5]; [8] 33% | [6]; [7] 7% | [6]; [8] 46%
active: [1]; [8] 96% | [2]; [8] 96% | [3]; [8] 88%

CC/C(=C\c1ccccc1)[N+](=O)[O-]
active: [1]; [8] 99% | [2]; [8] 100% | [3]; [8] 100% | [4]; [8] 99% | [5]; [8] 100% | [6]; [8] 98%
inactive: [1]; [7] 64% | [2]; [7] 11% | [3]; [7] 25% | [4]; [7] 14% | [5]; [7] 28% | [6]; [7] -13%

C[CH2][Sn]([CH2]C)([CH2]C)[CH2]C
inactive: [1]; [7] 6% | [1]; [8] 54% | [2]; [7] 3% | [2]; [8] 22% | [3]; [7] -3% | [3]; [8] 58% | [4]; [7] -6% | [4]; [8] 12% | [5]; [7] 0% | [5]; [8] 35% | [6]; [7] -8% | [6]; [8] 44%

O=C(N/N=C/c1cc(Br)cc(Br)c1[O-])c1ccccc1O.O=C(N/N=C/c1cc(Br)cc(Br)c1[O-])c1ccccc1O.[Zn+2]
inactive: [1]; at 50.0 µM 52.5% | [4]; at 50.0 µM 64.5%
active: [1]; [7] 96% | [1]; [8] 98% | [3]; [7] 97% | [3]; [8] 98% | [3]; at 50.0 µM 85.5% | [4]; [7] 94% | [4]; [8] 96% | [5]; [7] 95% | [5]; [8] 96% | [5]; at 50.0 µM 88.1% | [6]; [7] 95% | [6]; [8] 97% | [6]; at 50.0 µM 83.5%

CC(=O)[O-].O=C([CH-]C(=O)c1ccccc1)c1ccccc1.O=C([CH-]C(=O)c1ccccc1)c1ccccc1.[Y+3]
inactive: [1]; [7] 35% | [1]; [8] 35% | [2]; [7] 19% | [2]; [8] 19% | [5]; [7] 21% | [5]; [8] 21% | [6]; [7] 13% | [6]; [8] 13%
active: [1]; at 50.0 µM 91.4% | [2]; at 50.0 µM 93.7% | [5]; at 50.0 µM 92% | [6]; at 50.0 µM 90.5%

CC/C(=C\c1ccc(Cl)c(Cl)c1)[N+](=O)[O-]
inactive: [2]; [7] 52% | [4]; [7] 13% | [5]; [7] 60% | [6]; [7] 14%
active: [1]; [7] 97% | [1]; [8] 99% | [2]; [8] 100% | [3]; [7] 99% | [3]; [8] 100% | [4]; [8] 99% | [5]; [8] 99% | [6]; [8] 99%

NS(=O)(=O)CCl.[Hg]
inactive: [1]; [7] 13% | [2]; [7] 17% | [3]; [7] 15% | [4]; [7] 3% | [5]; [7] 2% | [6]; [7] -16%
active: [1]; [8] 99% | [2]; [8] 100% | [3]; [8] 100% | [4]; [8] 98% | [5]; [8] 99% | [6]; [8] 93%

O=C([O][Hg][CH2]C1COC([CH2][Hg][O]C(=O)c2ccccc2)CO1)c1ccccc1 (configuration not stated)
active: [1]; [7] 98% | [1]; [8] 98% | [2]; [7] 99% | [2]; [8] 99% | [3]; [7] 99% | [3]; [8] 99% | [3]; at 50.0 µM 89.5% | [4]; [7] 97% | [4]; [8] 98% | [4]; at 50.0 µM 90.6% | [5]; [7] 100% | [5]; [8] 99% | [5]; at 50.0 µM 89.7% | [6]; [7] 98% | [6]; [8] 98%

COC([CH2][Hg])CN1C(=O)c2cc(C)c(C)cc2C1=O (configuration not stated)
active: [1]; [7] 99% | [1]; [8] 99% | [1]; at 50.0 µM 99.3% | [3]; [7] 100% | [3]; [8] 100% | [3]; at 50.0 µM 99.6% | [4]; [7] 99% | [4]; [8] 99% | [4]; at 50.0 µM 98.3% | [5]; [7] 99% | [5]; [8] 99% | [5]; at 50.0 µM 98.7% | [6]; [7] 99% | [6]; [8] 99% | [6]; at 50.0 µM 99.3%

C[C](=O)[Hg][O]c1ccc(N=Cc2ccccc2O)cc1
active: [1]; [7] 99% | [1]; [8] 99% | [2]; [7] 100% | [2]; [8] 100% | [3]; [7] 100% | [3]; [8] 100% | [4]; [7] 99% | [4]; [8] 99% | [5]; [7] 100% | [5]; [8] 99% | [6]; [7] 99% | [6]; [8] 99%

CCC(=O)O.[Ag]
active: [1]; [7] 98% | [1]; [8] 98% | [1]; at 50.0 µM 91.2% | [3]; [7] 99% | [3]; [8] 98% | [3]; at 50.0 µM 91.6% | [4]; [7] 98% | [4]; [8] 97% | [4]; at 50.0 µM 90.3% | [5]; [7] 99% | [5]; [8] 97% | [5]; at 50.0 µM 91% | [6]; [7] 99% | [6]; [8] 97% | [6]; at 50.0 µM 90.3%

O=C(NCC1(O)N=C(c2ccc(F)cc2)c2ccsc2-n2cccc21)c1ccc(Cl)cc1Cl (configuration not stated)
inactive: [1]; [7] 6% | [1]; [8] 63% | [3]; [7] -8% | [3]; [8] 63% | [4]; [7] 2% | [5]; [7] 9% | [5]; [8] 66% | [6]; [7] 6%
active: [1]; at 50.0 µM 96.7% | [3]; at 50.0 µM 97.2% | [4]; [8] 79% | [4]; at 50.0 µM 93.8% | [5]; at 50.0 µM 94.5% | [6]; [8] 77% | [6]; at 50.0 µM 94.9%

O=C([O-])C(F)(F)C(F)(F)F.[C-]#[O+].[C-]#[O+].[C-]#[O+].[C-]#[O+].[C-]#[O+].[Re]
active: [1]; at 50.0 µM 83.7% | [3]; at 50.0 µM 90.7% | [5]; at 50.0 µM 91.5%
inactive: [1]; [7] 15% | [1]; [8] 15% | [3]; [7] 12% | [3]; [8] 12% | [4]; [7] 12% | [4]; [8] 12% | [4]; at 50.0 µM 68.5% | [5]; [7] -4% | [5]; [8] -4% | [6]; [7] 10% | [6]; [8] 10% | [6]; at 50.0 µM 44%

CC(Cc1ccc2c(c1)OCO2)NN (configuration not stated)
inactive: [1]; [7] -2% | [1]; [8] 37% | [2]; [7] -5% | [2]; [8] 6% | [3]; [7] -2% | [3]; [8] 59% | [4]; [7] -5% | [4]; [8] -8% | [6]; [7] -20% | [6]; [8] 16%

O=[N+]([O-])c1cc(Cl)c(Cl)cc1[N+](=O)[O-]
inactive: [2]; [7] 16% | [3]; [7] 41% | [4]; [7] -2% | [5]; [7] 14% | [6]; [7] -11%
active: [1]; [7] 83% | [1]; [8] 99% | [2]; [8] 99% | [3]; [8] 100% | [4]; [8] 99% | [5]; [8] 99% | [6]; [8] 98%

CCC(CC)COC(=O)CI
active: [1]; [8] 97% | [2]; [8] 79% | [3]; [8] 99% | [5]; [8] 86% | [6]; [8] 87%
inactive: [1]; [7] 33% | [2]; [7] 19% | [3]; [7] 28% | [4]; [7] 15% | [4]; [8] 40% | [5]; [7] 50% | [6]; [7] -20%

O=C(CBr)c1ccncc1
active: [1]; [7] 99% | [1]; [8] 99% | [2]; [7] 100% | [2]; [8] 100% | [3]; [7] 100% | [3]; [8] 99% | [4]; [7] 99% | [4]; [8] 99% | [5]; [7] 100% | [5]; [8] 99% | [6]; [7] 95% | [6]; [8] 98%

CCCC1CC[N-]CC1.CCCC1CC[N-]CC1.N#C[S-].N#C[S-].[Cd]
inactive: [1]; [7] 31% | [3]; [7] 10% | [4]; [7] 9% | [4]; [8] 65% | [5]; [7] 8% | [5]; [8] 56% | [6]; [7] -14% | [6]; [8] 46%
active: [1]; [8] 86% | [3]; [8] 76%

O=C(CBr)OCC(O)CCl (configuration not stated)
active: [1]; [7] 92% | [1]; [8] 99% | [2]; [7] 70% | [2]; [8] 100% | [3]; [7] 96% | [3]; [8] 100% | [4]; [8] 99% | [5]; [7] 79% | [5]; [8] 100% | [6]; [8] 99%
inactive: [4]; [7] 49% | [6]; [7] 47%
